Measured values as given in the supplement of paper PMC7411054.

Test system: HepG2-CANX-COX4
Test: lowest phenotypically active concentration; higher = less potent
Conditions: treatment time: 24 h
Method in brief: (§1)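 Two criteria together defined phenotypic activity: deviation and reproducibility. Deviation meant ≥3 of 4 wells beyond the 95th percentile of Euclidean distances in solvent control wells, and reproducibility meant a median replicate Pearson correlation above the 95th percentile of non-replicates. Wells had been treated for 24 h at 0.3, 1, 3 or 9 µM in fifteen gene-edited A549, HepG2 and WPMY1 reporter lines before live imaging.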

SMILES | lowest phenotypically active concentration
O=c1[nH]cc(F)c(=O)[nH]1 [5-Fluorouracil] | 3 µM
CC[C@H](C)[C@H](NC(=O)OCc1ccccc1)C(=O)N[C@@H](CCC(=O)OC(C)(C)C)C(=O)N[C@@H](C)C(=O)N[C@H](C=O)CC(C)C | ≤ 0.3 µM
CCN1CCN(C(c2cccnc2)c2cc(Cl)c3cccnc3c2O)CC1 (stereo unspecified) | 9 µM
CCOc1cc(N2CCC(O)CC2)ccc1Nc1ncc2c(n1)N(C)c1ccccc1C(=O)N2C | 3 µM
Cc1c2oc3c(C)ccc(C(=O)NC4C(=O)NC(C(C)C)C(=O)N5CCCC5C(=O)N(C)CC(=O)N(C)C(C(C)C)C(=O)OC4C)c3nc-2c(C(=O)NC2C(=O)NC(C(C)C)C(=O)N3CCCC3C(=O)N(C)CC(=O)N(C)C(C(C)C)C(=O)OC2C)c(N)c1=O (stereo unspecified) [Actinomycin D] | ≤ 0.3 µM
N#Cc1c(NC(=O)c2cccc3ccccc23)sc2c1CCCC2 | ≤ 0.3 µM
COc1ccc2c(Oc3ccc(NC(=O)c4c(C)n(CC(C)(C)O)n(-c5ccccc5)c4=O)nc3)ccnc2c1 | 9 µM
CN1C/C(=C/c2ccc(B(O)O)cc2)C(=O)/C(=C/c2ccc(B(O)O)cc2)C1 | 3 µM
Nc1ccn([C@@H]2O[C@H](CO)[C@@H](O)C2(F)F)c(=O)n1 [gemcitabine] | ≤ 0.3 µM
Oc1ccc(Nc2nc(-c3ccc(Cl)cc3)cs2)cc1 | 9 µM
Cc1nc(NC(=O)N2CCC[C@H]2C(N)=O)sc1-c1ccnc(C(C)(C)C(F)(F)F)c1 [alpelisib] | ≤ 0.3 µM
CCN(CC)CCCC(C)Nc1ccnc2cc(Cl)ccc12 (stereo unspecified) [chloroquine] | 9 µM
O=c1cc(-c2cccc3c2Sc2ccccc2S3)oc(N2CCOCC2)c1 | 3 µM
CC(C)CCN1c2nc(Nc3cc(F)c(O)c(F)c3)ncc2N(C)C(=O)C1C (stereo unspecified) | 3 µM
Nc1cc(C(F)(F)F)c(-c2cc(N3CCOCC3)nc(N3CCOCC3)n2)cn1 [buparlisib] | 1 µM
COc1cc([C@@H]2c3cc4c(cc3[C@@H](O[C@@H]3O[C@@H]5CO[C@@H](C)O[C@H]5[C@H](O)[C@H]3O)[C@H]3COC(=O)[C@H]23)OCO4)cc(OC)c1O [etoposide] | 1 µM
CCN1CCN(c2cc(-c3ccc(F)cc3)c3c(n2)CCCCCC3)CC1 [blonanserin] | 9 µM
COc1cc2c(NC3CCN(C(C)C)CC3)nc(C3CCCCC3)nc2cc1OCCCN1CCCC1 | 3 µM
COc1cc2ncn(-c3cc(OCc4ccccc4C(F)(F)F)c(C(N)=O)s3)c2cc1OC | ≤ 0.3 µM
Cc1nc(NC(=O)N2CCC[C@H]2C(N)=O)sc1-c1csc(C(C)(C)C)n1 | 3 µM

Test system: HepG2-GM130-SQSTM1
Test: as above
Conditions: treatment time: 24 h
Method in brief: as §1

SMILES | lowest phenotypically active concentration
O=C(c1ccc(C(=O)N2CCC(N3CCCC3)CC2)c(Nc2ccccc2)c1)N1CCC(N2CCCC2)CC1 | 9 µM
O=c1[nH]cc(F)c(=O)[nH]1 [5-Fluorouracil] | 3 µM
CC[C@H](C)[C@H](NC(=O)OCc1ccccc1)C(=O)N[C@@H](CCC(=O)OC(C)(C)C)C(=O)N[C@@H](C)C(=O)N[C@H](C=O)CC(C)C | ≤ 0.3 µM
CCN1CCN(C(c2cccnc2)c2cc(Cl)c3cccnc3c2O)CC1 (stereo unspecified) | 9 µM
CCOc1cc(N2CCC(O)CC2)ccc1Nc1ncc2c(n1)N(C)c1ccccc1C(=O)N2C | 3 µM
Cc1c2oc3c(C)ccc(C(=O)NC4C(=O)NC(C(C)C)C(=O)N5CCCC5C(=O)N(C)CC(=O)N(C)C(C(C)C)C(=O)OC4C)c3nc-2c(C(=O)NC2C(=O)NC(C(C)C)C(=O)N3CCCC3C(=O)N(C)CC(=O)N(C)C(C(C)C)C(=O)OC2C)c(N)c1=O (stereo unspecified) [Actinomycin D] | ≤ 0.3 µM
N#Cc1c(NC(=O)c2cccc3ccccc23)sc2c1CCCC2 | ≤ 0.3 µM
COc1ccc2c(Oc3ccc(NC(=O)c4c(C)n(CC(C)(C)O)n(-c5ccccc5)c4=O)nc3)ccnc2c1 | 9 µM
CN1C/C(=C/c2ccc(B(O)O)cc2)C(=O)/C(=C/c2ccc(B(O)O)cc2)C1 | 3 µM
Nc1ccn([C@@H]2O[C@H](CO)[C@@H](O)C2(F)F)c(=O)n1 [gemcitabine] | ≤ 0.3 µM
Oc1ccc(Nc2nc(-c3ccc(Cl)cc3)cs2)cc1 | 9 µM
Cc1nc(NC(=O)N2CCC[C@H]2C(N)=O)sc1-c1ccnc(C(C)(C)C(F)(F)F)c1 [alpelisib] | 1 µM
CCN(CC)CCCC(C)Nc1ccnc2cc(Cl)ccc12 (stereo unspecified) [chloroquine] | 3 µM
O=c1cc(-c2cccc3c2Sc2ccccc2S3)oc(N2CCOCC2)c1 | 9 µM
CC(C)CCN1c2nc(Nc3cc(F)c(O)c(F)c3)ncc2N(C)C(=O)C1C (stereo unspecified) | 1 µM
Nc1cc(C(F)(F)F)c(-c2cc(N3CCOCC3)nc(N3CCOCC3)n2)cn1 [buparlisib] | 3 µM
COc1cc([C@@H]2c3cc4c(cc3[C@@H](O[C@@H]3O[C@@H]5CO[C@@H](C)O[C@H]5[C@H](O)[C@H]3O)[C@H]3COC(=O)[C@H]23)OCO4)cc(OC)c1O [etoposide] | 1 µM
CCN1CCN(c2cc(-c3ccc(F)cc3)c3c(n2)CCCCCC3)CC1 [blonanserin] | 9 µM
COc1cc2c(NC3CCN(C(C)C)CC3)nc(C3CCCCC3)nc2cc1OCCCN1CCCC1 | 1 µM
COc1cc2ncn(-c3cc(OCc4ccccc4C(F)(F)F)c(C(N)=O)s3)c2cc1OC | ≤ 0.3 µM
Cc1nc(NC(=O)N2CCC[C@H]2C(N)=O)sc1-c1csc(C(C)(C)C)n1 | 3 µM
